Data on 30 sequences can be found in article PMC13541613, “GHT-SELEX demonstrates unexpectedly high intrinsic sequence specificity and complex DNA binding of many human transcription factors”.

What all share (test): HT-SELEX; 20 mM HEPES pH 7, 140 mM KCl, 5 mM NaCl, 1 mM K2HPO4, 2 mM MgSO4, 100 uM EGTA, ZnSO4, 0.1% Tween20; room temperature, 1 h; high values mean tight binding
Common to all, as to conditions: protein: ivt; tags: eGFP (N-terminal); dsDNA, one strand shown

For experiment [1], the target named is ZNF721 full-length (Homo sapiens, UniProt Q8TF20-2 1-923). Put shortly: (§1)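 Full-length or DNA-binding-domain forms of a tagged transcription factor were produced in HEK293 lysate or cell-free extract and immobilised on beads. Incubation with a randomized 40-base DNA library ran for 1 h at room temperature in HEPES/KCl low-stringency buffer with Tween20, after which bound DNA was washed, heat-eluted, PCR-amplified over successive cycles and Illumina-sequenced. Binding strength is given as the relative k-mer count in selected reads, higher for tighter binding.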
Sequence of ZNF721 full-length (Q8TF20 other isoform, or with tags, fused parts or gaps): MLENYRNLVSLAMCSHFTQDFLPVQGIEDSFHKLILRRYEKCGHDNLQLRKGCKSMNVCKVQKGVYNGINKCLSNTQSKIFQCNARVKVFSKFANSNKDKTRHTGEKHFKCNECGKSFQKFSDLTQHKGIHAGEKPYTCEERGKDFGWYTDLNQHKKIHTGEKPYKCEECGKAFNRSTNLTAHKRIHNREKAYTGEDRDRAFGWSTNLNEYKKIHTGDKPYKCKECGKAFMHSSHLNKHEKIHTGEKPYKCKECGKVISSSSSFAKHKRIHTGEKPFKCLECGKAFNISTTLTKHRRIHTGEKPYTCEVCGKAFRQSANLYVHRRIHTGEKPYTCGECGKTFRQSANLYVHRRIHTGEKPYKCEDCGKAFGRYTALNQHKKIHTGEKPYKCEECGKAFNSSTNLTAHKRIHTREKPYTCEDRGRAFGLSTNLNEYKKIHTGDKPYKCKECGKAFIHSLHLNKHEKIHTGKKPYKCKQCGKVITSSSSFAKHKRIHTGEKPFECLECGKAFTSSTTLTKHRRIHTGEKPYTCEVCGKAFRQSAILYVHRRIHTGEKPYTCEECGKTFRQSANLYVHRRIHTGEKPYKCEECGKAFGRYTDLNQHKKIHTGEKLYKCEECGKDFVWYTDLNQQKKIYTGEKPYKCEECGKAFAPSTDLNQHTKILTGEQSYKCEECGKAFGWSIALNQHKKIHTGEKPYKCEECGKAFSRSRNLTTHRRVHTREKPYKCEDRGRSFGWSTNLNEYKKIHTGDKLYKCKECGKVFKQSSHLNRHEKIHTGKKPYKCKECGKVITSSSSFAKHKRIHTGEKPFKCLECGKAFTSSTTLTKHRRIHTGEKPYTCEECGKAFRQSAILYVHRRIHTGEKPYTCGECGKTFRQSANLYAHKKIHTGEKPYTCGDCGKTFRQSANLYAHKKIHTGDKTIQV

The target in experiment [2] is ZNF721 DBD1 (Homo sapiens, UniProt Q8TF20-2 29-461). Put shortly: as §1
Sequence of ZNF721 DBD1 (Q8TF20 17-449): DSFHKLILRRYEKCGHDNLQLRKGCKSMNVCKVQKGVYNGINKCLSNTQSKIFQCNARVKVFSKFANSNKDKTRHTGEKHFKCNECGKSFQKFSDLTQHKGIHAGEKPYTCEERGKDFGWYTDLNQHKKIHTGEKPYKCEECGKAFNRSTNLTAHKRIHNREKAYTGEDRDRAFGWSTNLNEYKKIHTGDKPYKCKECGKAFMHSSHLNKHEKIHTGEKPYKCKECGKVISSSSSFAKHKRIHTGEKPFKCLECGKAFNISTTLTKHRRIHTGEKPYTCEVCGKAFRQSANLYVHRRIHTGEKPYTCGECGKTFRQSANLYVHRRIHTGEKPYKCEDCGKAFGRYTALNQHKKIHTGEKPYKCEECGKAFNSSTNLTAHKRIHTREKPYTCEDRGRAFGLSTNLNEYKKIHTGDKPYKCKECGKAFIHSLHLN
Experiment [3] deals with ZNF721 DBD2 (Homo sapiens, UniProt Q8TF20-2 395-923). Put shortly: as §1
Sequence of ZNF721 DBD2 (Q8TF20 383-911): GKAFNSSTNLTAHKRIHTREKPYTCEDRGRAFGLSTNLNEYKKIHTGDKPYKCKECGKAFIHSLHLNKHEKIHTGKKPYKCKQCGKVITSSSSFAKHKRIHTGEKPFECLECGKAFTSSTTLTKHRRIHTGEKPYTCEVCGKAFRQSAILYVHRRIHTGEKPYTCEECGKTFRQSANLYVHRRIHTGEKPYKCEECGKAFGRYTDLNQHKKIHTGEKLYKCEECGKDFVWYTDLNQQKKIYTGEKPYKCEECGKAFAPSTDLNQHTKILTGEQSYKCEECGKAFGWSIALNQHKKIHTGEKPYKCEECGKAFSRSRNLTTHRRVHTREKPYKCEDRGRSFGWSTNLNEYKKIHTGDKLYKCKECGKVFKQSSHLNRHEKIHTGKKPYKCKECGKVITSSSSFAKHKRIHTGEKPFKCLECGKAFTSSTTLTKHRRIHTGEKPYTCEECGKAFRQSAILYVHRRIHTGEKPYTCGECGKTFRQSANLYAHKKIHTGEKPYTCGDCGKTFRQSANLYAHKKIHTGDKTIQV

Take AAAAAGCGTC: the binding signal in experiment [1] was found to be 0.108 relative 10-mer count; in experiment [2], 0.0239 relative 10-mer count; in experiment [3], 0.0102 relative 10-mer count.

As to ACAGCGTTAC, the binding signal in experiment [1] was 0.102 relative 10-mer count; in experiment [2] it was 0.00105 relative 10-mer count; in experiment [3], 0.207 relative 10-mer count.

Consider ACACCCCACC, for which the binding signal came out at 0.13 relative 10-mer count in experiment [1], 0.00413 relative 10-mer count in experiment [2] and 0.00204 relative 10-mer count in experiment [3].

Consider CTACCCCCCC, for which the values for the binding signal in experiment [1], in experiment [2] and in experiment [3] were 0.105 relative 10-mer count, 0.00427 relative 10-mer count and 0.00312 relative 10-mer count, respectively.

As for CAGGGGTGGG, the binding signal in experiment [1] was determined as 0.103 relative 10-mer count; in experiment [2], 0.00482 relative 10-mer count; in experiment [3], 0.00419 relative 10-mer count.

Regarding CACCCACCGC, the values for the binding signal in experiment [1], in experiment [2] and in experiment [3] were 0.103 relative 10-mer count, 0.00463 relative 10-mer count and 0.00455 relative 10-mer count, respectively.

Consider ACCTCCCCAC, for which the values for the binding signal in experiment [1], in experiment [2] and in experiment [3] were 0.108 relative 10-mer count, 0.00422 relative 10-mer count and 0.0036 relative 10-mer count, respectively.

Consider CCACCCCCCA, for which the values for the binding signal in experiment [1], in experiment [2] and in experiment [3] were 0.272 relative 10-mer count, 0.0103 relative 10-mer count and 0.00443 relative 10-mer count, respectively.

CACCCCACAC: the binding signal is 0.138 relative 10-mer count in experiment [1], 0.0055 relative 10-mer count in experiment [2] and 0.00875 relative 10-mer count in experiment [3].

As to GCACCCCACC, the results for the binding signal in experiment [1], in experiment [2] and in experiment [3] were 0.104 relative 10-mer count, 0.00284 relative 10-mer count and 0.00491 relative 10-mer count, respectively.

Consider CCACCCCCCC, for which the binding signal is 0.32 relative 10-mer count in experiment [1], 0.0122 relative 10-mer count in experiment [2] and 0.00336 relative 10-mer count in experiment [3].

Consider ACAAAAAAAC, for which the binding signal was 0.151 relative 10-mer count in experiment [1], 0.00188 relative 10-mer count in experiment [2] and 0.0972 relative 10-mer count in experiment [3].

As to AGGCAACACT, the binding signal in experiment [1] is 0.174 relative 10-mer count; in experiment [2], 0.00697 relative 10-mer count; in experiment [3] it was 0.391 relative 10-mer count.

As for AGAAAAAAGC, the binding signal in experiment [1] is 0.36 relative 10-mer count; in experiment [2] it was 0.107 relative 10-mer count; in experiment [3], 0.0556 relative 10-mer count.

In the case of CCCCCACCGC, the binding signal is 0.192 relative 10-mer count in experiment [1], 0.00936 relative 10-mer count in experiment [2] and 0.00479 relative 10-mer count in experiment [3].

With CAAACAAGCA, the binding signal in experiment [1] was 0.102 relative 10-mer count; in experiment [2], 0.00362 relative 10-mer count; in experiment [3], 0.063 relative 10-mer count.

For the sequence GGGGGGTGGA, the binding signal is 0.145 relative 10-mer count in experiment [1], 0.00615 relative 10-mer count in experiment [2] and 0.00407 relative 10-mer count in experiment [3].

CCACGCCCAC: the binding signal in experiment [1] came to 0.102 relative 10-mer count; in experiment [2] it was 0.00514 relative 10-mer count; in experiment [3], 0.00431 relative 10-mer count.

CGCCCCCACC: the binding signal in experiment [1] was 0.19 relative 10-mer count; in experiment [2], 0.00945 relative 10-mer count; in experiment [3], 0.00515 relative 10-mer count.

With ACCCACCCCC, the binding signal in experiment [1] is 0.265 relative 10-mer count; in experiment [2] it was 0.0111 relative 10-mer count; in experiment [3], 0.00252 relative 10-mer count.

CTCCACCCCC: the binding signal in experiment [1] is 0.178 relative 10-mer count; in experiment [2], 0.00812 relative 10-mer count; in experiment [3] it was 0.00467 relative 10-mer count.

In the case of CCATCCCCCC, the binding signal in experiment [1] worked out at 0.155 relative 10-mer count; in experiment [2], 0.00592 relative 10-mer count; in experiment [3], 0.0036 relative 10-mer count.

Take CCCCTCCCTC: the binding signal in experiment [1] turned out to be 0.159 relative 10-mer count; in experiment [2], 0.00789 relative 10-mer count; in experiment [3] it was 0.00336 relative 10-mer count.

As to CCCCCCCCAC, the binding signal turned out to be 0.257 relative 10-mer count in experiment [1], 0.0089 relative 10-mer count in experiment [2] and 0.00539 relative 10-mer count in experiment [3].

With CCGCCCCTCC, the results for the binding signal in experiment [1], in experiment [2] and in experiment [3] were 0.151 relative 10-mer count, 0.00624 relative 10-mer count and 0.00312 relative 10-mer count, respectively.

In the case of AAAAAGCATC, the binding signal was 0.123 relative 10-mer count in experiment [1], 0.0262 relative 10-mer count in experiment [2] and 0.0225 relative 10-mer count in experiment [3].

In the case of CCACCCCTCC, the binding signal worked out at 0.209 relative 10-mer count in experiment [1], 0.0108 relative 10-mer count in experiment [2] and 0.00491 relative 10-mer count in experiment [3].

Turning to ACCCACCCCA, the figures for the binding signal in experiment [1], in experiment [2] and in experiment [3] were 0.167 relative 10-mer count, 0.00798 relative 10-mer count and 0.00515 relative 10-mer count, respectively.

For the sequence CACCCTCCAC, the binding signal was 0.106 relative 10-mer count in experiment [1], 0.0056 relative 10-mer count in experiment [2] and 0.00587 relative 10-mer count in experiment [3].

Consider CCCCGCTCCC, for which the binding signal was determined as 0.139 relative 10-mer count in experiment [1], 0.0044 relative 10-mer count in experiment [2] and 0.00108 relative 10-mer count in experiment [3].
